Source: PubChem BioAssay (National Center for Advancing Translational Sciences (NCATS))
Marburg entry – qHTS for Inhibitors of binding or entry into cells for Marburg Virus; Potency, µM (highest dose often 49.2 µM), without a hit: at the highest dose activity change, negative = inhibition, usual class: inhibitors; AID 720532, 2013; Marburg virus pseudotype entry/binding inhibition, cell-based; 6.5% of 18,000 active
LASV entry inh – qHTS for Inhibitors of binding or entry into cells for Lassa Virus; Potency, µM (top dose mostly 49.2 µM), without a hit: at the top dose activity change, negative = inhibition, actives largely listed as inhibitors; Lassa virus pseudotyped entry inhibition, cell-based qHTS; 4.1% of 18,000 active
* marks the source's active call; other numbers are inactive results; u = inconclusive; x = no result given; ! = not confirmed by another sample; [ ] = another dose, or the depositor's remark. Shown are actives, neighbours in structure and some others; about 8.6% of the full set was active somewhere. Calls follow the shape of the full dose curve; tested in HEK293 cells. % is scaled to controls: 0 for no effect and ±100 for the full control effect; potency is read from the fitted curve at half-maximal effect.

SMILES	Marburg entry	LASV entry inh
COc1cccc(CN2CCCC(c3nc(-c4ccncc4)ncc3-c3ccccc3)C2)c1O (centres undefined)	11µM*	-30%
COC(=O)N[C@@H](c1cccc(C)c1)[C@]1(C(C)=O)CCCC1=O	3%[8.59 µM]	7%[8.59 µM]
Oc1cc2c(cc1O)[C@@H]1c3ccc(O)c(O)c3OC[C@]1(O)C2	5.6µM*	-20%
O=C1[C@@H]2CSCCS(=O)(=O)N2C(=O)N1c1ccccc1	27%	-3%
O[C@H]1C[C@H](c2ccc(Cl)cc2)N(CC2CCCCC2)C[C@H]1n1cc(-c2ccc(F)cc2)nn1	-28%	-17%
CCCCCCCCCCC[C@@H]1C[C@H]2C=CCO[P@@](=O)(O1)O2	35%	x
Oc1cc(Cl)ccc1Oc1ccc(Cl)cc1Cl	35µM*!	25µM*!
CC(=O)OC[C@H]1O[C@H](CC=NOC[C@@H](O)[C@H]2O[C@@H]3OC(C)(C)O[C@H]3[C@@H]2O)C=C[C@H]1OC(C)=O	u	-5%[8.59 µM]
c1ccc2c(c1)OCC(C1=NCCN1)O2 (centres undefined)	14µM*	u
COc1ccc2c(c1)CCc1cnc(-n3ncc(C(=O)NCCCN4CCOCC4)c3C)nc1-2	u	-7%
c1cc(-c2cnn3cc(-c4ccc(OCCN5CCCCC5)cc4)cnc23)ccn1	13µM*	41%
CN(C)C1CCN(CCCOc2ccc(-c3ccc(C#N)cc3)cc2)C1 (centres undefined)	11µM*	u
c1ccc(CN(CCN(Cc2ccccn2)Cc2ccccn2)Cc2ccccn2)nc1	10µM*	10µM*
CCC(C)CN1C(=O)NC(CCc2ccccc2)C(C(C)=O)=C1C (centres undefined)	u	-10%[8.59 µM]
CCOC(=O)c1ccc(O)cc1	13%	7%
O=S1CCN(Cc2ccc(-c3ccc4ncnc(Nc5ccc(OCc6ccccc6)c(Cl)c5)c4c3)o2)CC1	u	-36%
CC(=O)Oc1ccccc1C(=O)O	12%	-3%
CCC(=C(CC)c1ccc(O)cc1)c1ccc(O)cc1	u	6.3µM*
CCOC(=O)NN=C1C[C@@H](O)[C@@H](O)[C@@H]2[C@H]3C(=O)N(C4CCCCC4)C(=O)[C@@H]3CC[C@@H]12	-25%[8.59 µM]	x
CCN1C(=O)[C@@H]2[C@H]3[C@H](O)[C@H](O)CC(=NO[C@@H](C)c4cn([C@H](CO)Cc5ccccc5)nn4)[C@@H]3CC[C@H]2C1=O	-3%[8.59 µM]	x
CNC(=O)c1ncccc1Nc1nc(Nc2cc3c(cc2OC)CCCN3C(=O)CN(C)C)nc2[nH]ccc12	2.5µM*	u
COc1cc(/C=C/C(=O)O[C@H]2CC[C@]34C[C@]35CC[C@]3(C)[C@@H]([C@H](C)CCC=C(C)C)CC[C@@]3(C)[C@@H]5CC[C@H]4C2(C)C)ccc1O	1%	25µM*!
CCCCCCCCN=C(N)c1ccc(C(=O)OCC2CCCCC2)cc1	2.8µM*	13µM*
CCCCCCC(C)(C)c1cc(OC)c2c(c1)OC(C)(C)[C@@H]1CC=C(C)C[C@@H]21	5%	-19%
COc1ccc(C2CC(=O)c3ccc(OC)cc3O2)cc1 (centres undefined)	-5%	2%
SMILES	Marburg entry	LASV entry inh
CC[C@@]12C=C(C=Cc3ccccc3)[C@](CC)(C1)[C@H](c1ccccc1)CC2=O	u	-1%[8.59 µM]
CN(C)Cc1ccccc1	8%	-16%
CN1CCCN(C(c2ccccc2)c2ccc(Cl)cc2)CC1 (centres undefined)	7.1µM*	22µM*
CC1(C)CC(=O)C2=C(C1)O[C@@]1(CCCCN3C(=O)c4ccccc4C3=O)Cc3c(ccc4ccccc34)[C@H]2O1	-27%[8.59 µM]	-4%[8.59 µM]
CCCNC(=O)OC[C@H]1O[C@H](CCON=Cc2ccc(C(=O)N3[C@H](C(=O)OC)CC[C@H](C)[C@@H]3c3ccc(C)cc3)cc2)C=C[C@H]1Oc1ccc(OC)cc1	-28%[8.59 µM]	x
COc1cc(C(CCN2CCOCC2)c2c(OC)cc(OC)c3c(-c4ccccc4)cc(=O)oc23)cc(OC)c1OC (centres undefined)	10µM*	4.5µM*
COC(=O)C1=C(C)NC(C)=C(C(=O)OCCN(C)Cc2ccccc2)C1c1cccc([N+](=O)[O-])c1 (centres undefined)	11µM*	25µM*!
CO[C@]1(C)C[C@H]2O[C@]1(C)n1c3ccccc3c3c4c(c5c6ccccc6n2c5c31)C(=O)N(C)C4	0%	-5%
CC(C)(C)c1ccc(O[C@@H]2[C@H](O)CO[C@@H]2C=CC#Cc2ccccc2)cc1	-9%[8.59 µM]	-28%[8.59 µM]
CCOC(=O)CN1C(=O)[C@]2(OCCC=C[C@@H]2C)c2ccccc21	1%[8.59 µM]	11%[8.59 µM]
C[C@@H](Cc1ccccc1)Nc1ncnc2c1ncn2[C@@H]1O[C@H](CO)[C@@H](O)[C@H]1O	48%	3%
Oc1ccc2c3c1O[C@H]1[C@@H](O)CC[C@@]4(O)[C@@H](C2)N(CC2CCC2)CC[C@]314	u	0%
O=C(C1CCCCC1)N1C[C@@H](O)[C@@H](n2cc(C3CC3)nn2)C[C@@H]1c1ccccc1	-11%	u
CC[C@H]1[C@@H]2C=C[C@@H]3[C@H]4C/C=C\C(=O)NCCC[C@@H]5NC(=O)C(=C5O)C(=O)CC[C@@H]4C[C@@H]3[C@H]2C[C@H]1C	14µM*	28µM*
CNCC(=O)c1ccc(O)c(O)c1	16µM*	-15%
CCN1C(=O)[C@@H]2[C@H]3[C@H](O)[C@H](O)CC(=NO[C@H](C)c4cn([C@H](CO)Cc5ccccc5)nn4)[C@@H]3CC[C@H]2C1=O	-11%[8.59 µM]	x
CC(C)OC(=O)c1cn(Cc2c(F)cccc2F)c2sc(-c3ccc(NC(=O)C(C)C)cc3)c(CN(C)Cc3ccccc3)c2c1=O	2.5µM*	16µM*
CC1(C)CN(Cc2cccnc2)C(=O)[C@@H]1CC(=O)Nc1ccc(Br)cc1	u	10%
C=C(Br)CO[C@@H]1C=C[C@@H](c2ccccc2)O[C@@H]1COC	9%[8.59 µM]	33%[8.59 µM]
COc1cc(/C=C\C(=O)N2CCC=CC2=O)cc(OC)c1OC	8.9µM*	u
COC[C@@H]1N[S+](=O)([O-])c2ccc(Br)cc2O[C@@H]1c1ccccc1	-7%	-8%
Nc1nc(N)c2nc(CNc3ccc(C(=O)N[C@@H](CCC(=O)O)C(=O)O)cc3)cnc2n1	-5%	2%
CCCNC(=O)[C@H]1O[C@@H]1C(=O)N[C@H](C(=O)N1CCC[C@H]1C(=O)OC)[C@@H](C)CC	2.5µM*	10µM*
